According to PubChem BioAssay AID1159580 (chemical genetic matrix, 2015):
Where “and” joins values, the source holds several entries; their conditions need not be identical. Equal values may be shown once. Among all 5,500 compounds or so, about 2,000 (36%) were called active. Not shown: some 18% with an inconclusive outcome. Cut-off read from the data, not from the text of the source: active = normalized growth mostly below about 0.91 (no sharp cut-off); inconclusive = no clear call, values can overlap the other calls; inactive = mostly above about 0.92. This is one part of the list.

Experiment: chemical genetic growth profiling, strain panel (AID 1159580);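 note: tested at 20 µM; growth read once vehicle control cultures reached saturation at 30 °C; 1 = growth at the plate median or of vehicle wells; lower values mean less growth of the strain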
Conditions: S. cerevisiae deletion strains, growth OD

Measured: normalized growth

COc1ccc2c(c1)OC1(O)COc3cc(OC)c(OC)cc3C1=C2 (stereo unspecified)
active: locus YDR392W, strain spt3, active compounds read low 0.734
inactive: locus YAL013W, strain DEP1, active compounds read low 0.99 | locus YAL021C, strain ccr4, active compounds read low 1 | locus YAL026C, strain drs2, active compounds read low 0.97 | locus YAL030W, strain snc1, active compounds read low 0.973 | locus YBL061C, strain skt5, active compounds read low 0.968 | locus YBR009C, strain hhf1, active compounds read low 1 | locus YBR021W, strain FUR4, active compounds read low 1.01 | locus YBR023C, strain chs3, active compounds read low 0.979 | locus YBR171W, strain sec66, active compounds read low 0.965 | locus YBR229C, strain ROT2, active compounds read low 1.01 | locus YBR231C, strain swc5, active compounds read low 0.939 | locus YBR279W, strain paf1, active compounds read low 0.984 | locus YCL011C, strain gbp2, active compounds read low 0.983 | locus YCL016C, strain dcc1, active compounds read low 1.01 | locus YCL029C, strain bik1, active compounds read low 0.981 | locus YCL069W, strain vba3, active compounds read low 0.988 | locus YCR088W, strain abp1, active compounds read low 0.978 | locus YDL005C, strain med2, active compounds read low 0.978 | locus YDL035C, strain GPR1, active compounds read low 0.974 | locus YDL040C, strain nat1, active compounds read low 0.971 | locus YDL074C, strain BRE1, active compounds read low 0.992 | locus YDL101C, strain DUN1, active compounds read low 1.02 | locus YDL134C, strain PPH21, active compounds read low 1.01 | locus YDL185W, strain tfp1, active compounds read low 0.983 | locus YDL192W, strain arf1, active compounds read low 0.977 | locus YDR001C, strain nth1, active compounds read low 0.98 | locus YDR069C, strain doa4, active compounds read low 0.961 | locus YDR101C, strain arx1, active compounds read low 0.972 | locus YDR137W, strain rgp1, active compounds read low 0.934 | locus YDR150W, strain NUM1, active compounds read low 1.01 | locus YDR159W, strain sac3, active compounds read low 0.897 | locus YDR162C, strain NBP2, active compounds read low 1.01 | locus YDR195W, strain ref2 0.992 | locus YDR297W, strain sur2, active compounds read low 0.978 | locus YDR318W, strain mcm21, active compounds read low 0.949 | locus YDR334W, strain swr1, active compounds read low 0.982 | locus YDR335W, strain msn5, active compounds read low 0.996 | locus YDR388W, active compounds read low 0.981 | locus YDR502C, strain sam2, active compounds read low 0.985 | locus YEL003W, strain gim4, active compounds read low 0.962 | locus YEL037C, strain rad23, active compounds read low 0.99 | locus YEL061C, strain CIN8 (second series), active compounds read low 0.978 | locus YEL061C, strain CIN8, active compounds read low 1 | locus YER015W, strain faa2, active compounds read low 0.993 | locus YER016W, strain bim1, active compounds read low 0.971 | locus YER110C, active compounds read low 0.976 | locus YER111C, strain swi4, active compounds read low 0.97 | locus YER155C, strain BEM2 (second series), active compounds read low 0.904 | locus YER155C, strain BEM2, active compounds read low 1 | locus YER167W, strain BCK2, active compounds read low 0.963 | locus YFR010W, strain ubp6, active compounds read low 0.965 | locus YGL078C, strain dbp3, active compounds read low 1.01 | locus YGL086W, strain mad1, active compounds read low 0.97 | locus YGL167C, strain pmr1, active compounds read low 0.985 | locus YGL173C, strain kem1, active compounds read low 0.94 | locus YGL227W, strain vid30, active compounds read low 0.978 | locus YGL240W, strain doc1, active compounds read low 0.942 | locus YGL248W, strain PDE1, active compounds read low 1.01 | locus YGL253W, strain hxk2, active compounds read low 0.929 | locus YGR078C, strain PAC10, active compounds read low 0.985 | locus YGR135W, strain pre9, active compounds read low 0.985 | locus YGR229C, strain SMI1, active compounds read low 0.967 | locus YGR252W, strain gcn5, active compounds read low 0.873 | locus YHR013C, strain ard1, active compounds read low 0.977 | locus YHR027C, strain rpn1, active compounds read low 0.986 | locus YHR030C, strain SLT2, active compounds read low 0.996 and 0.931 | locus YHR079C, strain IRE1 (second series), active compounds read low 0.972 | locus YHR079C, strain IRE1, active compounds read low 0.925 | locus YHR094C, strain hxt1, active compounds read low 0.989 | locus YHR129C, strain ARP1, active compounds read low 1.01 | locus YHR142W, strain chs7, active compounds read low 0.926 | locus YHR200W, strain rpn10, active compounds read low 0.972 | locus YIL066C, strain RNR3, active compounds read low 0.986 | locus YIL073C, strain SPO22, active compounds read low 0.895 | locus YIL125W, strain kgd1, active compounds read low 0.997 | locus YIR030C, strain dcg1, active compounds read low 0.987 | locus YJL092W, strain hpr5, active compounds read low 0.979 | locus YJL095W, strain BCK1 (second series), active compounds read low 0.98 | locus YJL095W, strain BCK1, active compounds read low 0.965 and 0.92 | locus YJL115W, strain asf1, active compounds read low 0.983 | locus YJL129C, strain trk1, active compounds read low 0.979 | locus YJL134W, strain LCB3, active compounds read low 1 | locus YJL154C, strain vps35, active compounds read low 0.977 | locus YJL164C, strain tpk1, active compounds read low 0.983 | locus YJL166W, strain qcr8, active compounds read low 0.948 | locus YJL168C, strain set2, active compounds read low 0.989 | locus YJL187C, strain SWE1 (second series), active compounds read low 1.01 | locus YJL187C, strain SWE1, active compounds read low 0.999 | locus YJR043C, strain POL32, active compounds read low 0.97 | locus YJR066W, strain TOR1, active compounds read low 0.9
